Assay results from ChEMBL document CHEMBL3988442, “University of Dundee, Small-Polar-MMV Screening Library” (2021).

molecular target: T1, Arginase-2, mitochondrial (Homo sapiens) (UniProt P78540); assay: in vitro enzyme assay to detect the production of urea directly proportional to the activity of Arginase II; format: functional; design: scale not given: in the data most compounds retested in dose-response had high values; conditions: 33.3 µM
T1 sequence (whole entry): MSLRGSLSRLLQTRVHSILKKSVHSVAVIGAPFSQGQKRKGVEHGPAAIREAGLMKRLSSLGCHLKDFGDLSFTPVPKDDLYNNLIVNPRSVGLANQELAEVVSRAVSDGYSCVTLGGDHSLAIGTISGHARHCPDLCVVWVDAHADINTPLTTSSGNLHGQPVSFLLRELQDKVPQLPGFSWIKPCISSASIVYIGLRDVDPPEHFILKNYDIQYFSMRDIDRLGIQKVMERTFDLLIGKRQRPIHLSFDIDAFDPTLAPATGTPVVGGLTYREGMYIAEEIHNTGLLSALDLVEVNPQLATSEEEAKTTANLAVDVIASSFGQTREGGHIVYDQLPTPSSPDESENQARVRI

Structure (SMILES)	Percent Effect [%]
Cc1nc[nH]c1CN1CCN(C(=O)c2cccs2)[C@H]2CS(=O)(=O)C[C@H]21	3.85
Cc1ccc(CCC(=O)N2CCCC(n3cncn3)C2)c(C)c1 (stereo not drawn)	0.444
Cc1cc(-c2nn(C)c(Cl)c2CN2CCOCC2CC(=O)O)no1 (stereo not drawn)	15.7
CCc1nc(CN2CCCN(C(=O)c3cn[nH]c3CC)CC2)cs1	-6.97
CCC(=O)N1CCC(Cc2nccnc2Nc2ccccn2)CC1	-1.77
Cn1cc(NC(=O)N2CCC(NS(C)(=O)=O)CC2)ccc1=O	13.9
CC(C)CC(=O)N1C[C@@H]2CCN(c3ncccn3)C[C@@H]2C1	-5.02
CN(Cc1ccc2c(c1)OCCO2)C(=O)Cn1ccccc1=O	5.76
Cc1ccc(N2CCC3(CCCN(C(=O)c4cccnc4)C3)C2)nn1 (stereo not drawn)	0.405
O=C(c1cc[nH]n1)N1CCCC(c2cccc(-n3ccnc3)n2)C1 (stereo not drawn)	4.42
COC(=O)C1CCN(C(=O)c2ccc(N(C)S(C)(=O)=O)c(C)c2)CC1	-1.75
CC(=O)N(Cc1ncc(C)o1)C1CCN(CCCc2cnn(C)c2)C1 (stereo not drawn)	-3.99
O=C(c1ccc(F)cc1Cl)N1CCC(Nc2cccnn2)CC1	-4.71
Cc1cc(CNc2cc(Cl)ccc2OCCS(C)(=O)=O)no1	-1.23
CN1[C@H](Cn2cccn2)C[C@@H]2CN(C(=O)Cc3cccs3)CC[C@@H]21	-1.83
Cc1cccc(CN2C[C@@H]3COC[C@]3(CNC(=O)c3ccsc3)C2)n1	-3.64
COc1ccc(C2CC(=O)Nc3c2nc2n3CCCC2)cc1OC (stereo not drawn)	0.35
CN(C)CCN1CCC2(CCN(C(=O)c3ccc(F)cc3)CC2)C1=O	2.28
